Screening data as filed in PubChem BioAssay.
JMJD2A Tudor inh: inhibitors of human JMJD2A Tudor domain; O75164; AlphaScreen JMJD2A-Tudor / H3K4me3 peptide binding; Potency, µM (top dose mostly 114 µM), inactives show top-dose activity change, negative = inhibition, most hits filed as inhibitors; actives 4.4% (n = 390,000); AID 504339; also: potency is read from the fitted curve at half-maximal effect; % is scaled to controls: 0 for no effect and ±100 for the full control effect; nearly all actives have a fitted effect of over 50% in size
G9a block: blocks human histone lysine methyltransferase G9a; G9a H3K9 monomethylation, AlphaScreen, 2 h; Potency, µM (doses to about 102 µM), for the others: top-dose activity, negative = inhibition, usual class: inhibitors; actives 8.8% (n = 350,000); also: potency is read from the fitted curve at half-maximal effect; % is scaled to controls: 0 for no effect and ±100 for the full control effect; nearly all actives have a fitted effect of over 75% in size
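Methyltransferase reactions run at room temperature for 2 h (20 nM enzyme, 500 nM biotin-H3K9 peptide, 20 uM SAM) after a 15 min compound preincubation; product detected by AlphaScreen beads and anti-H3K9me1 antibody.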
PLK1 PBD block: blocks phosphopeptide binding to human PLK1 polo-box domain; P53350; Plk1 PBD binding of FITC phosphopeptide, fluorescence polarization; Potency, µM, inactives show max response, negative = inhibition, actives largely listed as inhibitors; actives 2.8% (n = 360,000); also: potency is read from the fitted curve at half-maximal effect; series mostly up to about 57 µM; % is scaled to controls: 0 for no effect and ±100 for the full control effect; nearly all actives have a fitted effect of over 65% in size
BAZ2B block: inhibitors of human BAZ2B bromodomain | Q9UIF8 | AlphaScreen BAZ2B-H3K14Ac peptide displacement | Potency, µM (top dose mostly 114 µM), without a hit: at the highest dose activity change, negative = inhibition, actives largely listed as inhibitors | actives 4.4% (n = 360,000) | AID 504333; also: potency is read from the fitted curve at half-maximal effect; % is scaled to controls: 0 for no effect and ±100 for the full control effect; nearly all actives have a fitted effect of over 60% in size
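Protein-peptide AlphaScreen: BAZ2B 50 nM, b-H3K14Ac 50 nM, 1x PBS pH 7.4 + 0.01% Tween-20. Preincubation 30 min RT; cpd 30 min RT (top 110 uM); beads 20 min RT, light-protected.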
HP1b binding inh: blocks HP1-beta chromodomain binding to methylated histone tails; actives 0.56% (n = 390,000); Potency, µM (titrated, usually from 114 µM), inactives show top-dose activity change, negative = inhibition, actives largely listed as inhibitors; AlphaScreen HP1-beta / biotin-H3K9me3 peptide binding; also: potency is read from the fitted curve at half-maximal effect; nearly all actives have a fitted effect of over 70% in size
Target sequence (P83916 whole entry, looked up): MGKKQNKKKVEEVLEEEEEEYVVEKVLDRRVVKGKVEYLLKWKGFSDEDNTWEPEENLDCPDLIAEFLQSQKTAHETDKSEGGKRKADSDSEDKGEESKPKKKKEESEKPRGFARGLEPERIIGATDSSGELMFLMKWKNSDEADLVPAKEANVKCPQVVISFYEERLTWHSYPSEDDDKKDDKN
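Compound inhibition of the preformed complex between 50 nM HP1-beta and 50 nM biotinylated H3K9me3 peptide was read by AlphaScreen. Buffer was PBS pH 7.4 with 0.01% Tween-20. Incubations ran 30 min at room temperature, with 10 ug/mL donor/acceptor beads.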
PI5P4K alpha inh: blocks human PI5P4K alpha kinase activity; actives 1.2% (n = 330,000); AID 652105; max response, %; PI5P4Kalpha enzyme, ADP-Glo luminescence, 60 min; active compounds read low; P48426; active = max response of -50% or lower; inconclusive = between -30% and -50%; inactive = -30% or higher; also: value at the top dose of about 77 µM; % is scaled to controls: 0 for no effect and ±100 for the full control effect
Target sequence (P48426 whole entry, looked up): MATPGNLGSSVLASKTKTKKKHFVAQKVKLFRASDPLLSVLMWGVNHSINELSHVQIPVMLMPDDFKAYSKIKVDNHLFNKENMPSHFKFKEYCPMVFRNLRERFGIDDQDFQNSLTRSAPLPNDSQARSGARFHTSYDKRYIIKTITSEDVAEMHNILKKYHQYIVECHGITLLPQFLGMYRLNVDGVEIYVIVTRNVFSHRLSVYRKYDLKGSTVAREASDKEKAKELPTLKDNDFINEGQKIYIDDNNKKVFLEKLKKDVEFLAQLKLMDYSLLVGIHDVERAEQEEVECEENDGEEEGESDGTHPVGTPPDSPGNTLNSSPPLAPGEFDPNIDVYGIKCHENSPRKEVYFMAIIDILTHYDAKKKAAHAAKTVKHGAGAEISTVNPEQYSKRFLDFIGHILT
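Enzyme plus substrate dispensed, test compounds pinned in, then ATP (5 microM final) added. After 60 min at RT, ADP-Glo reagent 1 for 45 min and reagent 2 for 30 min preceded luminescence imaging.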
* = called active by the depositor; ? = inconclusive; nt = no result given; ! = not confirmed by another sample; [ ] = remark or other dose. Only some compounds are listed: those with a hit (about 12% of all), similar ones and a draw of the others. Unless noted, calls follow the shape of the dose curve; as a rule, active = well fitted curve in the direction sought with a large enough effect; inconclusive = small, poorly fitted or top-dose-only effect, or another doubt; inactive = no such curve, though single readings can be large; an effect the other way counts as inactive or inconclusive.

SMILES | JMJD2A Tudor inh | G9a block | PLK1 PBD block | BAZ2B block | HP1b binding inh | PI5P4K alpha inh
CC(C)(C)n1cnc2cc(NCc3ccccc3O)ccc21 | -35% | -7% | -9% | ? | -12% | 7
O=C(NN=C1C2CC3CC(C2)CC1C3)c1ccccc1O | -7%[11.4 µM] | 7% | -8% | -10% | 39% | -1
CNc1nc(Cl)c(SC)c(NCc2cccc(OC)c2)n1 | ? | -5% | 11µM* | 22% | 20% | -18
CC(=O)C1=C(O)C(=O)N(c2nccs2)C1c1ccc(Br)cc1 (stereo not drawn) | -9% | ? | -2% | -7% | 10% | -22
CCOC1=C2CN(S(=O)(=O)c3ccc(C)cc3)[C@@H](c3ccccc3)C[C@H]2[C@H]2C(=O)N(c3ccccc3)C(=O)[C@H]2C1 | nt | nt | -4% | nt | nt | 6
Cc1ccc(C)c(NC(=O)c2ccccc2NS(=O)(=O)c2cc([N+](=O)[O-])ccc2C)c1 | -20% | -12%[59 µM] | 60µM* | 7% | 40% | 0
CCOC(=O)c1ccccc1NC(=O)COC(=O)CCNS(=O)(=O)c1ccccc1 | -5% | 2% | -2% | -3% | 33% | 8
Fc1ccccc1/C=C1\CCCC2=C1Nc1nnnn1C2c1ccccc1F (stereo not drawn) | -25% | 50µM* | ? | -4% | 23% | nt
CC1CCCN(c2ccc(C(=O)Nc3ccc4c(c3)OCO4)cc2[N+](=O)[O-])C1 (stereo not drawn) | ? | 22µM* | 1% | ? | ? | 0
O=c1[nH]c(SCc2n[nH]c(=S)n2-c2ccccc2)nc2sc3c(c12)CCC3 | 56µM* | 2µM* | -13% | -33% | -8% | nt
O=C(c1ccccc1)c1ccc(OCC(O)CNCc2ccc(F)cc2)cc1 (stereo not drawn) | 5µM* | 5µM* | 3% | 35µM* | -10% | 1
c1ccc(N2CCN(c3ncnc4[nH]ncc34)CC2)cc1 | -19% | -14%[59 µM] | nt | -7% | -18% | nt
COc1cccc(/C=N/NC(=O)CC(=O)NCCc2ccc(OC)c(OC)c2)c1 | ? | 0% | 27µM* | 10% | -17% | nt
Cc1ccc2[nH]c(C(=O)N/N=C/c3ccccc3O)c(C)c2c1 | -21% | 14% | 8% | -10% | 26% | 8
COc1ccc(-c2cn3cccnc3n2)cc1NC(=O)c1ccc(Br)o1 | ? | 2.8µM* | -5% | ? | 36% | nt
COCCCN1C(=O)C(CC(=O)NCc2cccc3ccccc23)CC(C(=O)N(C(C)C)C(C)C)=C1C (stereo not drawn) | nt | nt | -7% | nt | nt | 0
CCN(CC)C(=O)Cn1c(=O)n(-c2ccc(Cl)cc2)c(=O)c2c3c(sc21)CCCCC3 | -9% | 8%[59 µM] | nt | -2% | 23% | nt
Cc1ccc(-c2cc(C(=O)OCC(=O)N(C)C3CCS(=O)(=O)C3)c3ccccc3n2)o1 (stereo not drawn) | 79µM* | 4µM* | ? | -19% | -4% | -19
CCc1ccc(/C=C/C(=O)c2c(C)cc(C)[nH]c2=O)cc1 | -3% | 56µM* | -3% | 5% | 42% | -4
CCc1cccc(CC)c1NC(=O)c1ccccc1 | -24% | -3% | -7% | -20% | 23% | 5
COC(=O)c1ccccc1NCCO | -9% | 2%[12.7 µM] | 0% | -9% | 22% | 1
CCCc1c(C(=O)NNc2ccc(C)cc2)cnn1-c1ccccc1 | ? | 4.5µM* | -2% | ? | -9% | -3
CC(C)Cn1cnc2c(c(-c3ccccc3)c(-c3ccccc3)n2Cc2ccco2)c1=N | ? | ? | 27% | ? | -16% | -3
O=S(=O)(c1ccccc1)N1CCC[C@@]2(CCN(c3cccc(-c4ccccc4)c3)C2)C1 | nt | -3%[12.7 µM] | nt | nt | nt | nt
CSc1ccc(Cc2ccc(Cl)cc2Cl)nn1 | 19% | 17%[59 µM] | -8% | 8% | 32% | 1
SMILES | JMJD2A Tudor inh | G9a block | PLK1 PBD block | BAZ2B block | HP1b binding inh | PI5P4K alpha inh
O=C(CN1CCN(CCN2C(=O)c3cccc4cccc(c34)C2=O)CC1)c1ccc(Cl)cc1 | nt | 7.9µM* | nt | -34% | nt | nt
O=C1NC[C@H](Cc2ccccc2)N(CC2CCN(CCCC3CCCC3)CC2)C1=O | -22% | nt | -1% | nt | 20% | 0
N=c1c2c(-c3ccccc3)c(-c3ccccc3)n(Cc3ccco3)c2ncn1CCCN1CCOCC1 | -28% | ? | 25% | ? | 4% | -5
COc1cnc(-c2ccccn2)nc1Oc1cccc(C(F)(F)F)c1 | nt | -11% | nt | ? | nt | nt
Cc1ccc(/C=C/C(=O)OCC(=O)NCc2ccccc2)o1 | -13% | 45µM* | -5% | 1% | -10% | -9
Cc1cccc(CC(=O)NCC(=O)NCc2cc(=O)n(C)c(=O)n2C)c1 | ? | -4% | 3µM* | -10% | 7% | ?
COc1cc(/C=C2\C(=O)N(c3ccccc3)N=C2C)ccc1Oc1ccc([N+](=O)[O-])cc1[N+](=O)[O-] | 25µM* | ? | 3.8µM* | 45µM* | ? | -19
O=C(Nc1nnc(S(=O)(=O)N2CCCCCC2)s1)c1ccccc1Br | 13µM*! | 10µM* | -5% | 14µM*! | 40% | -9
Cc1cc2oc(=O)cc(-c3ccccc3)c2c(C)c1-c1ccc(N(C)C)cc1 | ? | 28µM* | -11% | nt | -12% | -17
CCN1CCN(c2oc(-c3ccc(COc4ccccc4C)o3)nc2C#N)CC1 | 50µM* | 5%[59 µM] | nt | 11% | ? | nt
CCc1cc(C(=O)OC)c(NC(=O)CCC(=O)O)s1 | -12% | 14µM* | 30µM* | 8% | ? | -5
CSc1ccc(C2NC(=O)c3c(sc4c3CCN(C)C4)N2)cc1 (stereo not drawn) | ? | 40µM* | -6% | -34% | 1% | -11
CC(=O)Nc1ccc(Nc2nc3ccc(Cl)cc3n3cnnc23)cc1 | 8% | -4%[59 µM] | nt | 1% | 30% | nt
COC(=O)[C@]1(C)N[C@H](CN(C)S(=O)(=O)c2ccc(-c3ccccc3)cc2)[C@@H]2C(=O)N(C)C(=O)[C@@H]21 | -6% | nt | -4% | nt | 49% | 1
C/C(=N/NC(=O)CNc1ccc(C)cc1)c1ccc(Br)s1 | ? | 35µM* | -13% | -18% | -5% | nt
CCOC(=O)c1c(NC(=O)COC(=O)c2ccc(C)s2)sc2c1CC(C)(C)NC2(C)C | -25% | ? | -10% | 0% | -12% | 1
COCCN(C(=O)COC(=O)CNC(=O)c1cccs1)c1c(N)n(Cc2ccccc2)c(=O)[nH]c1=O | -10% | 11µM* | -8% | -1% | -7% | 0
O=C1SC(c2ccccc2)=N/C1=C/c1ccco1 | ? | 50µM* | -8% | -30% | -13% | nt
CC(C)(C)S(=O)(=O)N1Cc2ccc(CO)cc2[C@H]1CCO | -11% | nt | -16% | nt | 23% | 0
CCOC(=O)c1c(C)[nH]c(C(=O)CN2CCOCC2)c1C | -7% | ? | -8% | -9% | -6% | nt
CN(Cc1ccccc1)c1ccc(-c2nc(-c3ccncc3)no2)cc1[N+](=O)[O-] | -28% | 2%[59 µM] | nt | -35% | 25% | nt
